# In the supplement of paper PMC8728848:
# The sample as a whole holds a higher share of the strongest signals than the screen did.
# Experiments:
# Assay in all cases: glycan array binding signal (z-score within array); higher = stronger binding
# Conditions in all cases: glycan notation: IUPAC condensed, linker removed
# [1] = target: Fuc(a1-2)Gal(b1-3)GlcNAc(b1-3)[Neu5Ac(a2-6)Gal(b1-4)GlcNAc(b1-6)]Gal(b1-4)Glc
# Method in brief: (§1)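 Glycan array data came from 3228 arrays in the Consortium for Functional Glycomics database, and only arrays with an available protein sequence were kept. Glycan names were put into IUPAC-condensed notation, and columns mapping to the same glycan were averaged. The binding signal is a within-array Z-score, averaged across arrays of one protein sequence run at different concentrations or buffers and across linkers. A negative Z-score can be read as non-binding.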
# [2] = target: Fuc(a1-2)Gal(b1-3)[Fuc(a1-4)]GlcNAc(b1-2)Man(a1-3)[Fuc(a1-2)Gal(b1-3)[Fuc(a1-4)]GlcNAc(b1-2)Man(a1-6)]Man(b1-4)GlcNAc(b1-4)[Fuc(a1-6)]GlcNAc(b1-4)[Fuc(a1-6)]GlcNAc
# Method in brief: as §1
# [3] = target: Fuc(a1-2)Gal(b1-4)Glc
# Method in brief: as §1
# [4] = target: Fuc(a1-2)Gal(b1-4)Glc6S
# Method in brief: as §1
# [5] = target: Fuc(a1-2)Gal(b1-4)GlcNAc
# Method in brief: as §1
# [6] = target: Fuc(a1-2)Gal(b1-4)GlcNAc(b1-3)[Fuc(a1-2)Gal(b1-4)GlcNAc(b1-6)]GalNAc
# Method in brief: as §1
# [7] = target: Fuc(a1-2)Gal(b1-4)GlcNAc(b1-6)GalNAc
# Method in brief: as §1
# [8] = target: Fuc(a1-2)Gal(b1-4)GlcNAc6S
# Method in brief: as §1
# [9] = target: Fuc(a1-2)Gal(b1-4)[Fuc(a1-3)]GlcNAc(b1-2)Man(a1-3)[Fuc(a1-2)Gal(b1-4)[Fuc(a1-3)]GlcNAc(b1-2)Man(a1-6)]Man(b1-4)GlcNAc(b1-4)[Fuc(a1-6)]GlcNAc
# Method in brief: as §1
# [10] = target: Fuc(a1-2)Gal6S(b1-3)GlcNAc
# Method in brief: as §1
# [11] = target: Fuc(a1-2)Gal6S(b1-4)Glc
# Method in brief: as §1
# [12] = target: Fuc(a1-2)Gal6S(b1-4)Glc6S
# Method in brief: as §1
# [13] = target: Fuc(a1-2)[Gal(a1-3)]Gal
# Method in brief: as §1
# [14] = target: Fuc(a1-2)[Gal(a1-3)]Gal(b1-4)GlcNAc(b1-2)Man(a1-3)[Fuc(a1-2)[Gal(a1-3)]Gal(b1-4)GlcNAc(b1-2)Man(a1-6)]Man(b1-4)GlcNAc(b1-4)GlcNAc
# Method in brief: as §1
# [15] = target: Fuc(a1-2)[Gal(a1-3)]Gal(b1-4)[Fuc(a1-3)]GlcNAc(b1-3)GalNAc
# Method in brief: as §1
# [16] = target: Fuc(a1-2)[Gal(a1-4)]Gal(b1-4)GalNAc
# Method in brief: as §1
# [17] = target: Fuc(a1-2)[Gal(a1-4)]Gal(b1-4)GlcNAc
# Method in brief: as §1
# [18] = target: Fuc(a1-2)[GalNAc(a1-4)]Gal(b1-4)GlcNAc
# Method in brief: as §1
# [19] = target: Fuc(a1-3)[Gal(b1-4)]GlcNAc(b1-6)[Gal(b1-3)GlcNAc(b1-3)]Gal(b1-4)Glc
# Method in brief: as §1
# [20] = target: Fuc(a1-3)[GalNAc(b1-4)]GlcNAc6S
# Method in brief: as §1
# [21] = target: Gal(a1-3)Gal(b1-4)GlcNAc(b1-2)Man(a1-3)[Gal(a1-3)Gal(b1-4)GlcNAc(b1-2)Man(a1-6)]Man(b1-4)GlcNAc(b1-4)GlcNAc
# Method in brief: as §1
# [22] = target: Gal(a1-4)Gal(b1-4)GlcNAc(b1-2)Man(a1-3)[Gal(a1-4)Gal(b1-4)GlcNAc(b1-2)Man(a1-6)]Man(b1-4)GlcNAc(b1-4)GlcNAc
# Method in brief: as §1
# [23] = target: Gal(a1-4)GlcNAc
# Method in brief: as §1
# [24] = target: Gal(b1-3)GalNAc(b1-4)[Neu5Ac(a2-3)]Gal(b1-4)Glc
# Method in brief: as §1
# [25] = target: Gal(b1-3)GlcNAc(a1-6)Gal(b1-4)GlcNAc
# Method in brief: as §1
# [26] = target: Gal(b1-3)GlcNAc(b1-2)Man(a1-3)[Gal(b1-3)GlcNAc(b1-2)Man(a1-6)]Man(b1-4)GlcNAc(b1-4)GlcNAc
# Method in brief: as §1
# [27] = target: Gal(b1-3)GlcNAc(b1-2)Man(a1-3)[Gal(b1-3)GlcNAc(b1-2)Man(a1-6)]Man(b1-4)GlcNAc(b1-4)[Fuc(a1-6)]GlcNAc
# Method in brief: as §1
# [28] = target: Gal(b1-3)[Fuc(a1-4)]GlcNAc(b1-6)GalNAc
# Method in brief: as §1
# [29] = target: Gal(b1-3)[Neu5Ac(a2-6)]GlcNAc(a1-4)Gal(b1-4)Glc
# Method in brief: as §1
# [30] = target: Gal(b1-3)[Neu5Ac(a2-6)]GlcNAc(b1-4)Gal(b1-4)Glc
# Method in brief: as §1
binder,measurement,setting,value
"UEA-I (Ulex europaeus), P22972 (protein) SDDLSFKFKNFSQNGKDLSFQGDASVIETGVLQLNKVGNNLPDETGGIARYIAPIHIWNCNTGEVASFITSFSFFMETSANPKAATDGLTFFLAPPDSPLRRAGGYFGLFEDTKDNDSSYQTVAVEFDTIGSPVNFDDPGFPHIGIDVNRVKSINAERWNKRYGLNNVANVEIIYEASSKTLTASLTYPSDQTSISVTSIVDLKEILPEWVSVGFSGGTYIGRQATHEVLNWYFTSNLINTNS",glycan array binding signal (z-score),[1],-0.101
same,glycan array binding signal (z-score),[2],-0.186
same,glycan array binding signal (z-score),[3],4.65
same,glycan array binding signal (z-score),[4],8.87
same,glycan array binding signal (z-score),[5],5.04
same,glycan array binding signal (z-score),[6],5.44
same,glycan array binding signal (z-score),[7],4.28
same,glycan array binding signal (z-score),[8],5.67
same,glycan array binding signal (z-score),[9],-0.035
same,glycan array binding signal (z-score),[10],-0.194
same,glycan array binding signal (z-score),[11],4.67
same,glycan array binding signal (z-score),[12],5.33
same,glycan array binding signal (z-score),[13],-0.199
same,glycan array binding signal (z-score),[14],-0.194
same,glycan array binding signal (z-score),[15],-0.022
same,glycan array binding signal (z-score),[16],5.51
same,glycan array binding signal (z-score),[17],5.58
same,glycan array binding signal (z-score),[18],5.17
same,glycan array binding signal (z-score),[19],-0.103
same,glycan array binding signal (z-score),[20],-0.217
same,glycan array binding signal (z-score),[21],-0.163
same,glycan array binding signal (z-score),[22],0.015
same,glycan array binding signal (z-score),[23],-0.168
same,glycan array binding signal (z-score),[24],-0.207
same,glycan array binding signal (z-score),[25],-0.139
same,glycan array binding signal (z-score),[26],-0.101
same,glycan array binding signal (z-score),[27],-0.16
same,glycan array binding signal (z-score),[28],-0.098
same,glycan array binding signal (z-score),[29],-0.409
same,glycan array binding signal (z-score),[30],-0.234
